Drawing on PubChem BioAssay (NCI), this text covers growth for 8 compounds.

Each structure is given as a SMILES string. This is part of a sample that, as a whole, favours compounds with a hit. Of some 83,000 tested, about 20% had one in any assay.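 Plates (96-well) were seeded with cells, treated with compound at one concentration, and incubated for 48 hours before percent growth was determined.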 A number with no mark means an inactive call. The source made the active and inactive calls. The calls were made as follows: active = growth percent below 10; inactive = the rest.

Holding throughout (assay): NCI-60 one-dose screen, 48 h (100 = growth as untreated, 0 = no growth, -100 = all killed)
What all share (details): 10 µM unless noted

Assay [1] relates to SR leukemia.
For assay [2], the system named is RPMI-8226 leukemia.
The test system of assay [3] is OVCAR-8 ovarian.
Assay [4] concerns OVCAR-5 ovarian.
Assay [5] relates to OVCAR-4 ovarian.
In assay [6] the test system is SK-OV-3 ovarian.
Assay [7] deals with IGROV1 ovarian.
For assay [8], the system named is OVCAR-3 ovarian.
Assay [9] has as its system HS 578T breast.
Assay [10] relates to NCI/ADR-RES ovarian.
Assay [11] concerns T-47D breast.
Assay [12] has as its system BT-549 breast.
For assay [13], the system named is MDA-MB-435 melanoma.
Assay [14] has as its system SW-620 colon.
Assay [15] concerns MCF7 breast.
In assay [16] the test system is HCT-116 colon.
Assay [17] concerns HCC-2998 colon.
In assay [18] the test system is KM12 colon.

On to `O=C(CSc1nc2ccccc2c(=O)n1-c1ccc(Cl)cc1)N/N=C/c1ccc(N2CCCCC2)cc1`, for which the growth is 74.8% in assay [1]; 100% in [2]; 65.3% in assay [3]; 76.9% in [4]; 58.6% in assay [5]; 30.1% in [6]. In addition, the growth was 55.5% in [7]; 32.8% in assay [8]; 37.9% in [9]; 39.9% in assay [10]; 74.6% in [11]; 104% in [12]. Further, the growth in [13] is 86.9%; in [14], 65.9%; in assay [15] it was 67.5%; in assay [16], 36.9%; in assay [17] it was 118%; in [18], 96.4%.

Consider `Fc1ccc(-c2cc3nc(C(Cl)Cl)nc(-c4ccc(F)cc4)n3n2)cc1`, for which the growth was 3.96% (active) in assay [1]; 3.43% (active) in [2]; 11.8% in assay [3]; -14.3% (active) in assay [4]; -9.54% (active) in assay [5]; -29.2% (active) in assay [6]. Besides, the growth is 31.4% in assay [7]; -31.7% (active) in [8]; -1.86% (active) in [9]; 19.4% in assay [10]; 34.3% in [11]; 47% in [12]. In addition, the growth in assay [13] was 14.6%; in assay [14], -29.3% (active); in assay [15], 24.2%; in [16] it was 4.72% (active); in assay [17] it was -45.8% (active); in assay [18] it was -12.5% (active).

Take `C#CCn1cccc1CNc1ccc(OC)cc1`: the growth in assay [1] is -36.1% (active); in assay [2] it was -58.8% (active); in assay [3] it was -28% (active); in [4], -89.5% (active); in [5], -63.8% (active); in [6], -63.5% (active). Besides, the growth was -68.5% (active) in [7]; -84.7% (active) in assay [8]; -40% (active) in assay [9]; -53.1% (active) in assay [10]; -55.7% (active) in assay [11]; -83.7% (active) in [12]. Also, the growth in assay [13] was -54.5% (active); in assay [14], -36.2% (active); in assay [15], -53.8% (active); in [16], -68.7% (active); in assay [17], -89% (active); in assay [18], -72.6% (active).

Regarding `Cc1ccc(-c2cc3nc(C(Cl)Cl)nc(-c4ccco4)n3n2)cc1`, the growth in [1] was 82.4%; in [2], -29.4% (active); in [3], 18.3%; in [4] it was 2.3% (active); in assay [5], 36%; in assay [6], 24.2%. The growth in [7] is 64.5%; in [8], -36.3% (active); in [9] it was -2.05% (active); in [10], 3.8% (active); in assay [11] it was 21.2%; in [12], 86.5%. In addition, the growth in assay [13] was 18.1%; in [14], 8.55% (active); in [15], 3.51% (active); in assay [16], 1.68% (active); in assay [17] it was -50% (active); in [18], -21.3% (active).

As to `O=S(=O)(NCCCNc1nccc(-c2[nH]c(-c3ccccc3)nc2-c2ccc(Cl)c(O)c2)n1)c1ccc(Br)cc1`, the growth in assay [1] was 15.3%; in assay [2], 22.1%; in assay [3], 33.3%; in assay [4] it was 72.2%; in assay [5], 46.6%; in [6] it was 68.4%. The growth was 36.8% in assay [7]; 24.1% in assay [8]; 63.2% in [9]; 42.6% in [10]; 30% in [11]; 40.3% in assay [12]. For the same compound, the growth in [13] is 2.09% (active); in assay [14] it was 55.8%; in assay [15] it was 19.5%; in assay [16] it was 14.5%; in assay [17], 47.2%; in assay [18], 22%.

On to `CCO/C=N/C1=C(C#N)C(c2ccc(OC)cc2)c2sc3c(C)cccc3c2O1` (centres undefined), for which the growth was 17.9% in [1]; 0.107% (active) in [2]; 29.3% in assay [3]; 34.4% in assay [4]; 85.3% in assay [5]; 50.3% in [6]. For the same compound, the growth in assay [7] is 27.1%; in assay [8] it was 7.72% (active); in assay [9] it was 16.6%; in [10], 10.9%; in assay [11], 34.5%; in assay [12], 35.2%. The growth is -21.5% (active) in [13]; 33.5% in assay [14]; 23.5% in assay [15]; 12% in assay [16]; 21.1% in assay [17]; 19% in assay [18].

With `CCCCCc1ccc(S(=O)(=O)Nc2cc(-c3csc(NC(=O)CN4CCN(C)CC4)n3)ccc2OC)cc1`, the growth in [1] is -20.3% (active); in assay [2], -27% (active); in [3], 50.8%; in assay [4], 62.4%; in assay [5], 41.8%; in assay [6], 73.4%. The growth was 14.2% in [7]; -19.4% (active) in [8]; -30.3% (active) in [9]; 41.9% in assay [10]; -24.3% (active) in assay [11]; 87.7% in assay [12]. Also, the growth in assay [13] was -84.1% (active); in [14], -26.9% (active); in assay [15], -63.8% (active); in assay [16] it was -70.8% (active); in [17], -50.2% (active); in assay [18] it was 25.8%.

Take `CCc1ccc(SC2c3ccc(N(CC)CC)cc3Oc3nc(N)c(C#N)c(N)c32)cc1` (centres undefined): the growth in [1] is -0.413% (active); in assay [2], -29.6% (active); in [3] it was 5.08% (active); in [4], -84.2% (active); in [5], 7.28% (active); in assay [6] it was 17.8%. The growth in assay [7] is -78% (active); in assay [8] it was -64.8% (active); in assay [9], 9.11% (active); in assay [10] it was 5.13% (active); in assay [11] it was -27.3% (active); in assay [12] it was 65.9%. Further, the growth in assay [13] is -0.759% (active); in assay [14], -24.8% (active); in assay [15] it was -84.9% (active); in assay [16], -83.1% (active); in assay [17], -83% (active); in [18] it was -57.9% (active).
